# Data from ChEMBL document CHEMBL2218924, “A broad activity screen in support of a chemogenomic map for kinase signalling research and drug discovery” (Biochem J, 2013).
# Key:
# [1] = target: Tyrosine-protein kinase Lck (Homo sapiens) (UniProt P06239); details: at 10 µM
# [2] = target: Tyrosine-protein kinase Lck (Homo sapiens) (UniProt P06239); details: at 1 µM
# [3] = target: Tyrosine-protein kinase Lck (Homo sapiens) (UniProt P06239); details: at 10 µM; remark: listed apart in the source
# [4] = target: Tyrosine-protein kinase Lyn (Homo sapiens) (UniProt P07948); details: at 1 µM
# [5] = target: Tyrosine-protein kinase Lyn (Homo sapiens) (UniProt P07948); details: at 10 µM
# [6] = target: Mitogen-activated protein kinase 3 (Homo sapiens) (UniProt P27361); details: at 1 µM
# [7] = target: Mitogen-activated protein kinase 3 (Homo sapiens) (UniProt P27361); details: at 10 µM
# [8] = target: Mitogen-activated protein kinase 1 (Homo sapiens) (UniProt P28482); details: at 1 µM
# [9] = target: Mitogen-activated protein kinase 1 (Homo sapiens) (UniProt P28482); details: at 10 µM
# [10] = target: MAP kinase-activated protein kinase 2 (Homo sapiens) (UniProt P49137); details: at 1 µM
# MAP kinase-activated protein kinase 2 (Homo sapiens), sequence (P49137 whole entry, looked up): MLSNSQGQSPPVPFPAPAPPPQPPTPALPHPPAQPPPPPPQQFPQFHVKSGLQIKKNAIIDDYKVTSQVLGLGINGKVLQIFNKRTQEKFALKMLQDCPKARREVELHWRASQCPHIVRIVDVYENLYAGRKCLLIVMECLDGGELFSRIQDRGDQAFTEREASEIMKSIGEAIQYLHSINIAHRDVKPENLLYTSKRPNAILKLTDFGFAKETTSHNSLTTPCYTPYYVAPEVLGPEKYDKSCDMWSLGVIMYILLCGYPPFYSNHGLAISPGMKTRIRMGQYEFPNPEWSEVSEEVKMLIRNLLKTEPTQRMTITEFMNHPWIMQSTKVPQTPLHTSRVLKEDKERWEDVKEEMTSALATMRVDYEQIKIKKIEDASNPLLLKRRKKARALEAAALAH
# Tyrosine-protein kinase Lyn (Homo sapiens), sequence (P07948 2-512 limits assumed): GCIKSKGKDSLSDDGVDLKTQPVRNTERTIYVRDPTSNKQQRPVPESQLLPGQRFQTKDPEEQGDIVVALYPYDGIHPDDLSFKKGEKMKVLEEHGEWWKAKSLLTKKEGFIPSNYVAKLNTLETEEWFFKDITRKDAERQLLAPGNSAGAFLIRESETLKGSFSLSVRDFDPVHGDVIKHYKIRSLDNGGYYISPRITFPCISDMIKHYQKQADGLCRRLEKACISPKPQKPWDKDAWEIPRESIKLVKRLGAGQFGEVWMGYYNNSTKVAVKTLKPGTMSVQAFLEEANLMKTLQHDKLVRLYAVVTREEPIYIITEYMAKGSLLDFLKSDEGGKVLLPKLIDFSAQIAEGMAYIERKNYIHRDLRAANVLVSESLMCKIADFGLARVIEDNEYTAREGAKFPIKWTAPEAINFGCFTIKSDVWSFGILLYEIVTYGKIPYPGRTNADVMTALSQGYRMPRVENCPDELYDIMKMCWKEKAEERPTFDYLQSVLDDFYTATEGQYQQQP
# Mitogen-activated protein kinase 1 (Homo sapiens), sequence (P28482 whole entry): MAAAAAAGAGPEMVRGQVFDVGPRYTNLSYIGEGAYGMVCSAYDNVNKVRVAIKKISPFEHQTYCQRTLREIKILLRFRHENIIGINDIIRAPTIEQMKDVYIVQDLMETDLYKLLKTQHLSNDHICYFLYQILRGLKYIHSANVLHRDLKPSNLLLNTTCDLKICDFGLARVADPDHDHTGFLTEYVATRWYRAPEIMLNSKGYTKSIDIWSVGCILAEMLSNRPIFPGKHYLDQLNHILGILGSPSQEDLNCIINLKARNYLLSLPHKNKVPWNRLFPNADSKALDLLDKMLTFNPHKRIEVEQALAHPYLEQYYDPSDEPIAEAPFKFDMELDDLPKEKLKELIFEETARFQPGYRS
# Mitogen-activated protein kinase 3 (Homo sapiens), sequence (P27361 whole entry): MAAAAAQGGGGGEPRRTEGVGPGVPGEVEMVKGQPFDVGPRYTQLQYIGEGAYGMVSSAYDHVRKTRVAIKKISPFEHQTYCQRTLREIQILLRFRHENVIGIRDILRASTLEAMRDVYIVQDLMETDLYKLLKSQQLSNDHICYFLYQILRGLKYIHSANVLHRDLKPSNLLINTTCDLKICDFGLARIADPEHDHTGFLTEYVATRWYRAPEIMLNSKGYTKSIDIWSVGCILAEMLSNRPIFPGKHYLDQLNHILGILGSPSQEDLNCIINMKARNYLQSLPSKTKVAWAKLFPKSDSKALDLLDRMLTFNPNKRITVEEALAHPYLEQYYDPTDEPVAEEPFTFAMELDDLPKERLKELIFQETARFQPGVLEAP
# Tyrosine-protein kinase Lck (Homo sapiens), sequence (P06239 2-509 limits assumed): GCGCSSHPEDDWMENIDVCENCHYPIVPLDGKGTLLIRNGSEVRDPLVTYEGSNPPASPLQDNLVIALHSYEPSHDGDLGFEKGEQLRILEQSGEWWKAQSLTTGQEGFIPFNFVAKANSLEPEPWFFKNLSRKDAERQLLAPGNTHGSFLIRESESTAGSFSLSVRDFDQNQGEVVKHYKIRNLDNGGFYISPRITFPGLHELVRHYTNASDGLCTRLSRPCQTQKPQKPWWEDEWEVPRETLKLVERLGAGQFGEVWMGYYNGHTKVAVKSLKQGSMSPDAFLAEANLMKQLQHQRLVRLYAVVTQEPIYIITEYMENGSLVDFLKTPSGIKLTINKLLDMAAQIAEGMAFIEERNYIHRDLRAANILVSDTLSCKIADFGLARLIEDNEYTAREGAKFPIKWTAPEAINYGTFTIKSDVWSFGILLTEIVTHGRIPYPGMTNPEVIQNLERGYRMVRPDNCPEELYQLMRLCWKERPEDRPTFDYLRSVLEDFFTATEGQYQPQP
SMILES,residual activity [1] [%],residual activity [2] [%],residual activity [3] [%],residual activity [4] [%],residual activity [5] [%],residual activity [6] [%],residual activity [7] [%],residual activity [8] [%],residual activity [9] [%],residual activity [10] [%]
CCOc1cc2ncnc(Nc3cccc(Br)c3)c2cc1OCC,4,26,8,3,1,90,55,106,77,73
Cc1ccc(NC2=CC(=O)c3sc(C)nc3C2=O)cc1,80,92,98,80,71,102,120,108,106,85
Cn1cc(/C=C2\C(=O)Nc3ccc(S(N)(=O)=O)cc32)c2ccccc21,14,30,34,10,1,85,90,106,103,83
N#C/C(=C(\N)Sc1ccc(N)cc1)c1ccccc1C(F)(F)F,103,110,74,65,67,95,114,104,90,70
O=C1NC(=O)c2c1c1c3ccccc3[nH]c1c1[nH]c3cc(Br)ccc3c21,62,95,95,72,69,103,104,111,99,98
O=c1cc(-c2cccc3c2Sc2ccccc2S3)oc(N2CCOCC2)c1,94,112,102,92,86,110,125,107,100,100
Oc1n[nH]c2nnc(-c3c(-c4ccccc4)nn4ccccc34)cc12,82,90,71,71,68,92,93,101,105,82
Oc1ccc(Nc2nc(-c3ccc(Cl)cc3)cs2)cc1,103,98,79,84,56,96,81,114,107,108
COc1cccc(-c2cc(=O)c3ccccc3o2)c1N,85,103,93,93,80,106,90,114,96,99
Cc1nc(-c2ccccc2)c(-c2ccncc2)o1,59,45,42,0,0,116,97,118,100,95
CC(C)n1cnc2/c(=N/c3cccc(Cl)c3)nc(NCCO)[nH]c21,37,86,40,20,2,92,77,117,78,91
CC#CC(=O)Nc1cc2c(Nc3ccc(F)c(Cl)c3)ncnc2cn1,71,97,84,78,51,100,88,101,103,89
Nc1n[nH]c2nnc(-c3c(-c4ccccc4)nn4ccccc34)cc12,58,94,68,66,33,21,3,68,13,102
O=C1NC(=O)/C(=C/c2ccc3c(c2)OC(F)(F)O3)S1,128,87,91,100,65,90,77,104,107,93
COc1ccc(OC)c2c(=S)c3ccccc3[nH]c12,101,103,92,80,84,97,112,111,101,102
O=Nc1c(-c2c(O)[nH]c3ccccc23)[nH]c2ccccc12,6,22,17,8,2,114,101,104,103,101
c1ccc(-c2n[nH]cc2-c2ccnc3ccccc23)nc1,71,91,66,90,24,88,83,96,109,101
O=C1NC(=O)/C(=C\c2ccc3nccnc3c2)S1,84,81,61,99,89,82,77,98,96,87

SMILES,residual activity [1] [%],residual activity [2] [%],residual activity [3] [%],residual activity [4] [%],residual activity [5] [%],residual activity [6] [%],residual activity [7] [%],residual activity [8] [%],residual activity [9] [%],residual activity [10] [%]
COc1ccc(C(=O)Nc2sc3c(c2C(N)=O)CCCC3)cc1OC,103,88,84,69,46,97,86,111,109,70
O=C1Nc2cc(Br)ccc2/C1=C1/Nc2ccccc2/C1=N\O,10,1,19,4,1,102,80,108,106,96
Cn1cnc2cc3c(Nc4cccc(Br)c4)ncnc3cc21,24,41,34,8,2,103,85,107,95,108
COc1cc2ncc(-c3ccccc3)nc2cc1OC,75,86,80,67,58,89,81,–,–,–
Cc1cc2ncc(-c3ccccc3)nc2cc1C,97,91,101,74,75,87,86,100,100,–
CC(C)n1cnc2c(NCc3ccccc3)nc(NCCCO)nc21,70,87,86,53,38,87,92,100,90,72
COc1cc2ncnc(N3CCN(C(=O)Nc4ccc(Oc5ccccc5)cc4)CC3)c2cc1OC,59,92,68,98,100,76,95,106,105,99
c1ccc2c(-c3ccncc3)c[nH]c2c1,79,94,101,105,91,77,87,101,99,90
CCN(CC)CCCCN1c2ccccc2Oc2ccc(Cl)cc21,120,101,64,102,67,112,114,116,104,115
CNc1cc2c(Nc3cccc(Br)c3)ncnc2cn1,19,73,79,10,5,86,95,102,96,119
CCC(=O)Nc1ccc2ncnc(Nc3cccc(Br)c3)c2c1,67,77,75,28,5,83,85,93,94,88
Cc1ccc(S(=O)(=O)/C=C/C#N)cc1,94,87,97,92,94,97,114,113,110,93
O=C1c2ccccc2-[n+]2ccc3c([nH]c4ccccc43)c21,69,81,74,88,65,85,94,107,108,81
O=C(O)c1ccc2c3c1cccc3c(=O)n1c3ccccc3nc21,109,95,79,96,87,117,77,123,96,86
CO[C@H]1C[C@@H]2CC[C@@H](C)[C@@](O)(O2)C(=O)C(=O)N2CCCC[C@H]2C(=O)O[C@H]([C@H](C)C[C@@H]2CC[C@@H](O)[C@H](OC)C2)CC(=O)[C@H](C)/C=C(\C)[C@@H](O)[C@@H](OC)C(=O)[C@H](C)C[C@H](C)/C=C/C=C/C=C/1C,80,102,124,86,131,83,116,102,101,86
CC(=O)O/N=C1\C(=C2\C(=O)Nc3cc(Br)ccc32)Nc2ccccc21,13,63,26,12,4,98,102,105,93,87
O=C(Nc1cccc(Nc2cc(Nc3cccc(C(F)(F)F)c3)ncn2)c1)C1CC1,29,85,81,62,18,96,85,102,103,89
